According to the supplement of paper PMC6555819:

Experiments:
Assay in all cases: PBM binding z-score (relative to random genomic background probes); higher = stronger binding; sequences stand for … in GC…GCGATTGACAGCGTAGAATGAAGG
[1] = system: FXR:RXRa (NR concentration 270 nM, RXRa partner concentration 90 nM)
Outline: (§1)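 Each nuclear receptor dimer, without ligand, was incubated for 1 h on custom Agilent 4×180K protein-binding microarrays. Binding was detected with antibodies against each partner (one per run), and scanned fluorescence was regression-normalized. The binding z-scores are referenced to random human genomic background probes.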

[2] = system: LXRa:RXRa (NR concentration 270 nM, RXRa partner concentration 90 nM)
Outline: as §1

[3] = system: LXRa homodimer (NR concentration 270 nM)
Outline: as §1

[4] = system: LXRb:RXRa (NR concentration 270 nM, RXRa partner concentration 90 nM)
Outline: as §1

[5] = system: LXRb homodimer (NR concentration 270 nM)
Outline: as §1

[6] = system: PPARa:RXRa (NR concentration 270 nM, RXRa partner concentration 90 nM)
Outline: as §1

[7] = system: PPARg:RXRa (NR concentration 180 nM, RXRa partner concentration 90 nM)
Outline: as §1

[8] = system: PPARg:RXRa 270nM:90nM, anti-RXR (NR concentration 270 nM, RXRa partner concentration 90 nM)
Outline: as §1

[9] = system: PPARg:RXRa 30nM:10nM, anti-RXR (NR concentration 30 nM, RXRa partner concentration 10 nM)
Outline: as §1

[10] = system: PPARg:RXRa 90nM:30nM, anti-RXR (NR concentration 90 nM, RXRa partner concentration 30 nM)
Outline: as §1

[11] = system: PPARg:RXRa DBDmut IVT, anti-RXR (DBD mutation: RXRa K156A/R161A, NR concentration 270 nM, RXRa partner concentration 90 nM)
Outline: as §1

[12] = system: PPARg:RXRa IVT, anti-PPARg (NR concentration 270 nM, RXRa partner concentration 90 nM)
Outline: as §1

[13] = system: PPARg DBDmut:RXRa IVT, anti-PPARg (DBD mutation: PPARg1 K132A/R137A, NR concentration 270 nM, RXRa partner concentration 90 nM)
Outline: as §1

[14] = system: PPARg DBDmut IVT, anti-PPARg (DBD mutation: PPARg1 K132A/R137A, NR concentration 270 nM)
Outline: as §1

[15] = system: PPARg homodimer (NR concentration 180 nM)
Outline: as §1

[16] = system: PXR:RXRa (NR concentration 270 nM, RXRa partner concentration 90 nM)
Outline: as §1

[17] = system: PXR homodimer (NR concentration 270 nM)
Outline: as §1

[18] = system: RARa:RXR (NR concentration 270 nM, RXRa partner concentration 90 nM)
Outline: as §1

[19] = system: RARa homodimer (NR concentration 270 nM)
Outline: as §1

[20] = system: RARb:RXRa (NR concentration 270 nM, RXRa partner concentration 90 nM)
Outline: as §1

Sequence | PBM binding z-score [1] | PBM binding z-score [2] | PBM binding z-score [3] | PBM binding z-score [4] | PBM binding z-score [5] | PBM binding z-score [6] | PBM binding z-score [7] | PBM binding z-score [8] | PBM binding z-score [9] | PBM binding z-score [10] | PBM binding z-score [11] | PBM binding z-score [12] | PBM binding z-score [13] | PBM binding z-score [14] | PBM binding z-score [15] | PBM binding z-score [16] | PBM binding z-score [17] | PBM binding z-score [18] | PBM binding z-score [19] | PBM binding z-score [20]
CCTCGGAGGACAAAAGGTCAGAGCTGTCCGCTTT | 3.66 | 4.52 | 2 | 3.34 | -0.114 | 3.96 | 1.65 | 3.76 | 1.1 | 3.22 | 1.07 | 1.62 | -0.684 | -1.47 | 4.04 | 3.72 | 0.0706 | 4.59 | 0.836 | 4.61
CCTGCTAGGTCAATGGTCAGATAAAGCAGCTCGC | 2.9 | 2.29 | 0.316 | 1.61 | -0.124 | 3.15 | 4.67 | 5.1 | 2.77 | 4.96 | 4.27 | 4 | -0.328 | -0.659 | 1.01 | 0.646 | -0.497 | 1.44 | 0.218 | 3.65
ACAGACAGGTGATGAAAGTAACTCAGGCTATCAT | -0.313 | -0.244 | -0.212 | -0.34 | -0.446 | -0.12 | 0.596 | -0.0784 | -0.0592 | -0.305 | -0.123 | 0.107 | 0.648 | -0.00926 | -0.948 | -0.313 | 0.153 | -0.63 | -0.762 | 0.0648
ATATGTAGGTTACATCCGGGACATTCAGGCTATG | 0.396 | 2.2 | 0.343 | 1.11 | 0.574 | 3.44 | 5.41 | 4.47 | 1.95 | 3.37 | 7.57 | 7.46 | 4.54 | 2.06 | 1.33 | 0.599 | 0.5 | 0.964 | 0.969 | 1.08
CCTTACGGGTCACAAGGTTATAGCACGACGAGCG | 5.77 | 4.34 | 0.422 | 3.65 | 0.114 | 5.46 | 5.45 | 5.85 | 2.52 | 4.65 | 3.76 | 4.65 | 0.482 | 0.244 | 2.41 | 3.87 | 0.686 | 4.98 | 1.2 | 4.15
CGTCCAACGTCATAGGAGGTCAGTGAAGACAGAT | 1.79 | 2.71 | 0.999 | 1.63 | -0.234 | 2.09 | 0.683 | 0.77 | 0.184 | 0.231 | 0.0965 | 1.08 | 0.0644 | -0.0605 | 1.13 | 2.24 | 0.731 | 1.79 | 0.648 | 2.14
TAGCCTAGGTAATTCAGGGGCCAGTATAGAAAGC | -0.449 | -0.444 | -0.517 | -0.109 | -0.53 | -0.0424 | 0.145 | -0.169 | -0.327 | -0.103 | -0.0164 | 0.234 | 0.0188 | -0.116 | -0.334 | -0.507 | -0.545 | -0.256 | -0.299 | 0.0227
TCTTGTAGAGCAAGCAGGTTAAGAAAGCCTGAGT | -0.159 | -0.27 | -0.458 | -0.282 | -1.49 | 0.415 | -0.461 | 0.511 | 1.29 | 1.1 | 1.77 | 0.824 | -0.533 | -0.908 | -0.862 | -0.144 | -0.157 | -0.225 | -0.639 | -0.127
CCGAGAAGGTTATGGGGCATTCAGGCAACGGTGA | 1.63 | 1.52 | 0.000193 | 1.24 | -0.242 | 2.89 | 1.15 | 1.75 | -0.0865 | 0.883 | 0.959 | 1.38 | -0.265 | -0.895 | 1.08 | 0.668 | 0.111 | 1.54 | -0.0567 | 2.08
ACAGACAGGTGAGTGGAGGTAACTCAGCTGGACG | 0.578 | 0.206 | -0.47 | -0.13 | -0.275 | 0.431 | 0.557 | -0.0456 | -0.0591 | 0.000165 | 0.56 | 1.09 | -0.327 | -0.467 | 0.425 | 0.121 | -0.151 | 0.729 | -0.053 | 0.617
GCGACTGGGGCAAAGGAGGTTACCATAAGGTTGG | 1.77 | 1.09 | -0.0421 | 0.882 | -0.261 | 2.06 | 3.15 | 3.93 | 1.89 | 3.87 | 4.69 | 3.76 | -0.0461 | -0.579 | 1.05 | 1.54 | -0.167 | 1.41 | -0.0952 | 1.26
TCTTGTACATCAGCAGGTTAAGAAAGCTGGCCAA | 0.22 | 0.475 | -0.073 | 0.542 | 0.127 | 0.883 | -0.203 | 1.47 | 2.81 | 2.33 | 1.51 | 0.722 | -0.0534 | 0.403 | -0.0357 | 0.478 | -0.155 | 0.59 | 0.183 | 0.473
AGAGACAGGTGAGTGAAGGTAACTCAGCTGGACG | 0.542 | 0.207 | -0.174 | 0.279 | 0.443 | 0.437 | 0.497 | 0.226 | 0.0896 | 0.0651 | 0.422 | 0.599 | 0.635 | -0.659 | 0.101 | 0.0989 | 0.169 | 0.435 | -0.0726 | 0.876
CCTAGCAAGCCAATCTGGGTCACTCAAGGCTTGA | 0.309 | 0.44 | -0.472 | 0.641 | -0.582 | 3.06 | 1.85 | 1.79 | -0.259 | 0.994 | 3.85 | 4.86 | -0.252 | -0.0798 | 0.973 | 0.841 | -0.371 | 1.69 | -0.371 | 0.92
